From PubChem BioAssay
Calls of active or inactive are those of the source. Cut-off read from the data, not from the text of the source, unless noted: active = inhibition above about 80%; inactive = the rest.

Key:
[1] = viability rescue of complex I mutant cybrids, primary screen, cell-based, galactose medium, ATP luminescence (AID 1645843;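 active = z-score of at least 1.8 in each of two replicates, scored against plate mean and spread of sample wells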;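 note: positive z means more ATP and so rescue of galactose-driven cybrid death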); details: complex I mutant cybrid cells, 72 h, stronger effect = higher value
[2] = LFS_MB_P medulloblastoma growth inhibition, cell-based, chromothripsis tumors, cisplatin or BGB combos (AID 1671449); details: LFS_MB_P medulloblastoma cells;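 note: cells exposed for 96 hours; 0% = vehicle DMSO and 100% = killing by high DMSO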
[3] = HDN33 neuroblastoma growth inhibition, cell-based, chromothripsis tumors, cisplatin or BGB combos (AID 1671450); details: HDN33 neuroblastoma cells, stronger effect = higher value;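 note: cells exposed to compound for four days; 0% = vehicle DMSO and 100% = cell killing by high DMSO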
[4] = ICB984 medulloblastoma cell growth inhibition, synergistic combos for chromothripsis tumors, cisplatin or BGB combos (AID 1671451; call rule not given here;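 note: cells exposed for 96 hours before readout; 0% = vehicle DMSO and 100% = killing by high DMSO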); details: ICB984 medulloblastoma cells, drug combinations, stronger effect = higher value
[5] = LFS_MB_1R medulloblastoma cell growth inhibition, synergistic combos for chromothripsis tumors, cisplatin or BGB combos (AID 1671452); details: LFS_MB_1R medulloblastoma cells, stronger effect = higher value;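 note: cells exposed for 96 hours before readout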
[6] = HTB85 osteosarcoma cell growth inhibition, synergistic combos for chromothripsis tumors, BGB or cisplatin IC20 combos (AID 1671453); details: HTB85 osteosarcoma cells, drug combinations, stronger effect = higher value;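 note: cells exposed for 96 hours before readout; 0% = vehicle DMSO and 100% = high DMSO killing control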
[7] = CRL2098 osteosarcoma cell growth inhibition, synergistic combos for chromothripsis tumors, BGB or cisplatin IC20 combos (AID 1671454); details: CRL2098 osteosarcoma cells, drug combinations, stronger effect = higher value;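 note: cells exposed for 96 h before readout; 0% = vehicle DMSO and 100% = killing by high DMSO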
[8] = HD-MB03 medulloblastoma cell growth inhibition, synergistic combos for chromothripsis tumors, BGB or cisplatin IC20 combos (AID 1671455; in the data active = inhibition above about 83%;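 note: 0% = vehicle DMSO and 100% = high DMSO as cytotoxic control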); details: HD-MB03 medulloblastoma cells, stronger effect = higher value
[9] = UWB1.289 ovarian carcinoma cell growth inhibition, synergistic combos for chromothripsis tumors, BGB or cisplatin combos (AID 1671456); details: UWB1.289 ovarian carcinoma cells, stronger effect = higher value;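 note: cells exposed to compound for four days; 0% = vehicle DMSO and 100% = killing by high DMSO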
[10] = LFS_MB_2R medulloblastoma cell growth inhibition, synergistic combos for chromothripsis tumors, cisplatin combos (AID 1671457); details: LFS_MB_2R medulloblastoma cells, stronger effect = higher value;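 note: cells exposed to compound for four days before readout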
[11] = MDA-MB-436 breast carcinoma cell growth inhibition, synergistic combos for chromothripsis tumors, BGB or cisplatin combos (AID 1671458; call rule not given here;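 note: cells exposed for 96 hours; 0% = vehicle DMSO and 100% = killing by high DMSO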); details: MDA-MB-436 breast carcinoma growth inhibition, drug combinations, stronger effect = higher value
[12] = UWB1.289_BRCA1 ovarian cancer growth, cell-based, BGB or cisplatin combinations (AID 1671459); details: UWB1.289 BRCA1 ovarian carcinoma, drug combinations, stronger effect = higher value
[13] = human astrocyte viability loss, single and combined drugs, cytotoxicity control for chromothriptic childhood tumor combination screen, cell-based, BGB or cisplatin IC20 combos (AID 1671460); details: Human astrocytes, drug combinations, stronger effect = higher value;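 note: cells exposed to compounds for 96 hours before viability readout; 0% = vehicle and 100% = killing control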
[14] = growth inhibition of BT084 medulloblastoma cells, cell-based, ICGC_MB145, cisplatin and BGB IC40 combos (AID 1671461); details: drug combinations, stronger effect = higher value;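 note: cells exposed to drugs for 96 hours; 0% = vehicle DMSO and 100% = high DMSO full killing control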
[15] = growth inhibition of RCMB18 medulloblastoma cells, cell-based, cisplatin and BGB IC40 combos (AID 1671462); details: stronger effect = higher value;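 note: cells exposed to compound for four days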
[16] = growth inhibition of CRL1545 osteosarcoma cells, cell-based, cisplatin and BGB IC20 combos (AID 1671464); details: stronger effect = higher value;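 note: cells exposed to compound for 96 hours before readout; 0% = vehicle DMSO and 100% = high DMSO killing control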
[17] = measured here: combination with BGB IC40, at 0.05 µM
[18] = measured here: with BGB IC20 combination, at 0.5 µM
[19] = measured here: with cisplatin IC20 combination, at 0.5 µM
[20] = measured here: combination with cisplatin, at 0.5 µM
[21] = measured here: combination with cisplatin, at 5 µM

SMILES: CCCCCNC(=O)N1CCC2(CC1)Nc1ccccc1N(CC1CC1)C2=O
- z-score [1]: 0.705 (inactive)

SMILES: NC(=O)c1cccc2cn(-c3ccc(C4CCCNC4)cc3)nc12 (centres undefined)
- inhibition ([2]; at 0.5 µM, stronger effect = higher value): -22.2% (inactive)
- inhibition ([2]; measured here: combination with BGB IC20, at 0.005 µM): 9.92%
- inhibition ([2]; measured here: combination with BGB IC40, at 0.005 µM): -8.03%
- inhibition [2, 17]: -6.95%
- inhibition ([2]; measured here: combination with cisplatin, at 0.5 µM, stronger effect = higher value): -37.4%
- inhibition ([2]; measured here: combination with cisplatin, at 5 µM, stronger effect = higher value): -29.2%
- inhibition ([3]; BGB combo, at 5 µM): -13.1%
- inhibition ([3]; at 0.5 µM): -12.8% (inactive)
- inhibition ([3]; cisplatin combo, at 5 µM): 28.2%
- inhibition [3, 18]: -14.6%
- inhibition [3, 19]: -19.6%
- inhibition ([3]; single agent, at 5 µM): 44.3%
- inhibition ([4]; BGB IC20 combo, at 0.005 µM): -10.7%
- inhibition ([4]; BGB IC40 combo, at 0.005 µM): -50.8%
- inhibition ([4]; BGB IC40 combo, at 0.05 µM): -43.2%
- inhibition ([4]; at 0.5 µM): -25.3% (inactive)
- inhibition ([4]; cisplatin combo, at 0.05 µM): -48.9%
- inhibition ([4]; cisplatin combo, at 0.5 µM): -42.4%
- inhibition ([4]; cisplatin combo, at 5 µM): -33%
- inhibition ([4]; measured here: 5 uM single agent, at 5 µM): -12.1%
- inhibition ([5]; at 0.5 µM): -17.8% (inactive)
- inhibition [5, 17]: -23.5%
- inhibition [5, 20]: -55.4%
- inhibition [5, 21]: -54.7%
- inhibition ([6]; at 0.5 µM): -22% (inactive)
- inhibition ([6]; measured here: with BGB IC20, at 0.5 µM): -26.2%
- inhibition ([6]; measured here: with BGB IC20, at 5 µM): -8.36%
- inhibition ([6]; measured here: with cisplatin IC20, at 0.5 µM): -25.1%
- inhibition ([6]; measured here: with cisplatin IC20, at 5 µM): 8.74%
- inhibition ([6]; single agent, at 5 µM): 31.7%
- inhibition ([7]; at 0.5 µM): -34.1% (inactive)
- inhibition ([7]; measured here: combination with BGB at IC20, at 0.5 µM): -52.1%
- inhibition ([7]; measured here: combination with cisplatin at IC20, at 0.5 µM): -0.058%
- inhibition ([8]; at 0.5 µM): -5.6% (inactive)
- inhibition ([8]; measured here: combo with BGB at IC20, at 0.5 µM): -17.4%
- inhibition ([8]; measured here: combo with cisplatin at IC20, at 0.5 µM): 6.18%
- inhibition ([9]; at 0.5 µM): -3.23% (inactive)
- inhibition ([9]; measured here: inhibition with BGB combination, at 0.05 µM): 2.85%
- inhibition ([9]; measured here: inhibition with cisplatin combination, at 0.05 µM): -19.1%
- inhibition ([10]; at 0.5 µM): -4.32% (inactive)
- inhibition [10, 20]: -10.3%
- inhibition [10, 21]: -4.18%
- inhibition ([11]; at 0.5 µM): 13.9% (inactive)
- inhibition ([11]; measured here: BGB combination, at 0.5 µM): -2.85%
- inhibition ([11]; measured here: BGB combination, at 5 µM): -6.33%
- inhibition ([11]; measured here: cisplatin combination, at 0.5 µM): 15.6%
- inhibition ([11]; measured here: cisplatin combination, at 5 µM): 32.2%
- inhibition ([12]; BGB combination, concentration series, at 5 µM): -5.8%
- inhibition ([12]; at 0.5 µM): 0.96% (inactive)
- inhibition ([12]; cisplatin combination, concentration series, at 5 µM): 23.7%
- inhibition ([13]; at 0.5 µM): -10.9% (inactive)
- inhibition ([13]; measured here: combo with BGB IC20, at 0.5 µM): -10.9%
- inhibition ([13]; measured here: combo with cisplatin IC20, at 0.5 µM): -15.8%
- inhibition ([14]; at 0.5 µM): -8.13% (inactive)
- inhibition ([14]; cisplatin combination, at 0.5 µM): -15.8%
- inhibition ([14]; cisplatin combination, at 5 µM): -1.06%
- inhibition ([14]; measured here: BGB IC40 combination 0.05 uM, at 0.05 µM): 4.73%
- inhibition ([14]; single agent, at 5 µM): -30.1%
- inhibition ([15]; at 0.5 µM): -4.94% (inactive)
- inhibition ([15]; cisplatin combo, at 5 µM): -39.1%
- inhibition ([15]; measured here: BGB IC40 combination, at 0.05 µM): -13.7%
- inhibition [15, 20]: -10.1%
- inhibition ([15]; single agent, at 5 µM): -43.2%
- inhibition ([16]; at 0.5 µM): -29.8% (inactive)
- inhibition [16, 18]: -55.3%
- inhibition [16, 19]: -17%
- inhibition ([16]; single agent, at 0.05 µM): -35.4%
- inhibition ([16]; single agent, at 5 µM): 30.1%
